Among the data in PubChem BioAssay (NCATS) are Potency values, retold here.

Structures are written as SMILES. Results filed as inconclusive are left out. A call without a number means that no potency is given here. Active and inactive are the calls of the source. Calls come from the whole dose curve; as a rule, active = well fitted inhibition curve with a large enough effect; inconclusive = small, poorly fitted or top-dose-only effect; inactive = flat fitted curve, though single readings scatter.
Potency is the fitted concentration of half-maximal effect.

The first test deals with CP265. The test can be described thus: qHTS profiling for inhibitors of Plasmodium falciparum proliferation (AID 504749). Note: nearly all actives have a fitted effect of over 60% in size. The note with it: P. falciparum in erythrocytes, SYBR Green DNA, 72 h; series mostly up to 28.7 µM. Summed up: (§1)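 Three-day growth assay of blood-stage parasites in erythrocytes (0.3% parasitemia, 2.5% hematocrit) at 37 C, 5% CO2, quantified by SYBR Green DNA staining after overnight detergent lysis.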
As to `Cc1ccc(C(C)(C)c2ccc(C)cc2)cc1`, the Potency entry was “inactive”.

With `N[C@H](CC(=O)O)C(=O)O`, the Potency result is “inactive”.

Regarding `O=C(O)COc1ccc(CCNS(=O)(=O)c2ccccc2)s1`, the Potency result is “inactive”.

As for `O=S(=O)(O)CCCS(=O)(=O)O`, the Potency result was “inactive”.

As for `COC(=O)c1ccccc1O`, the Potency entry was “inactive”.

As for `CC1(O)CCC(C(C)(C)O)CC1` (stereo not drawn), the Potency entry was “inactive”.

As to `COc1ccc(/C=C/C(=O)O)cc1`, the Potency result is “inactive”.

In the case of `CC(=O)Nc1c(I)c(C(=O)O)c(I)c(N(C)C(C)=O)c1I`, the Potency result is “inactive”.

Take `Nc1ncnc2c1ncn2[C@H]1CC[C@@H](CO)O1`: the Potency entry is “inactive”.

With `COC(=O)C(CN)c1c[nH]c2ccc(OC)cc12` (stereo not drawn), the Potency entry is “inactive”.

On to `CC/C(=C(/CC)c1ccc(OP(=O)(O)O)cc1)c1ccc(OP(=O)(O)O)cc1`, for which the Potency entry was “inactive”.

On to `CN1c2c(nc(N)[nH]c2=O)NCC1CNc1ccc(C(=O)NC(CCC(=O)O)C(=O)O)cc1` (stereo not drawn), for which the Potency entry is “inactive”.

`CC(C)(CO)[C@@H](O)C(=O)NCCC(=O)NCCSSCCNC(=O)CCNC(=O)[C@H](O)C(C)(C)CO`: the Potency result was “inactive”.

For `CCCC(=O)O`, the Potency entry is “inactive”.

As for `CCSc1ccc2c(c1)N(CCCN1CCN(C)CC1)c1ccccc1S2`, the Potency entry is “inactive”.

In the case of `CC1=CC(=C(c2ccc(N)cc2)c2ccc(N)cc2)C=CC1=N`, the Potency was 3.16 µM (active).

Regarding `CC1=CC(=O)NS(=O)(=O)O1`, the Potency result is “inactive”.

In the case of `CC1CCCCN1CCCOC(=O)c1ccccc1` (stereo not drawn), the Potency result was “inactive”.

For `COC(=O)CC[C@H](N)C(=O)O`, the Potency entry was “inactive”.

For the compound `C[C@H](CCC(=O)O)[C@H]1CC[C@H]2[C@@H]3CC[C@@H]4C[C@H](O)CC[C@]4(C)[C@H]3C[C@H](O)[C@]12C`, the Potency result is “inactive”.

In the case of `CO`, the Potency result was “inactive”.

Turning to `C=CCN1CCCC1CNC(=O)c1cc(S(N)(=O)=O)cc(OC)c1OC` (stereo not drawn), the Potency entry is “inactive”.

As for `CC/C=C\C/C=C\C/C=C\C/C=C\C/C=C\C/C=C\CCC(=O)O`, the Potency entry is “inactive”.

With `COc1cc2c(cc1OC)[C@@H](Cc1cc(OC)c(OC)c(OC)c1)[N+](C)(CCCOC(=O)CC/C=C/CCC(=O)OCCC[N+]1(C)CCc3cc(OC)c(OC)cc3[C@H]1Cc1cc(OC)c(OC)c(OC)c1)CC2` (stereo partly drawn), the Potency entry was “inactive”.

`CCCOC(=O)c1ccccc1O`: the Potency result is “inactive”.

For the compound `CC/C=C\C/C=C\C/C=C\CCCCCCCC(=O)O`, the Potency entry was “inactive”.

On to `NC(=O)[C@H]1O[C@@H](O)[C@H](O)[C@@H](O)[C@@H]1O`, for which the Potency entry is “inactive”.

In the case of `CCCCCCCCCCCCOCCCN`, the Potency entry is “inactive”.

For the compound `CC(C)(C)c1ccc2c(S(=O)(=O)O)c(C(C)(C)C)ccc2c1`, the Potency result is “inactive”.

As to `COC(=O)CCC[N+](C)(C)C`, the Potency result is “inactive”.

Consider `CNC(=O)OCc1cccc(COC(=O)NC)n1`, for which the Potency result was “inactive”.

For the compound `O=C(NCCNCC(O)COc1ccc(O)cc1)N1CCOCC1` (stereo not drawn), the Potency result is “inactive”.

In the case of `OC[C@H]1O[C@@H]2O[C@H]3[C@H](O)[C@@H](O)[C@@H](O[C@H]4[C@H](O)[C@@H](O)[C@@H](O[C@H]5[C@H](O)[C@@H](O)[C@@H](O[C@H]6[C@H](O)[C@@H](O)[C@@H](O[C@H]7[C@H](O)[C@@H](O)[C@@H](O[C@H]1[C@H](O)[C@H]2O)O[C@@H]7CO)O[C@@H]6CO)O[C@@H]5CO)O[C@@H]4CO)O[C@@H]3CO`, the Potency entry was “inactive”.

With `CCCCCCCCCCCCCCCCCCCCCC(=O)Nc1ccn([C@@H]2O[C@H](CO)[C@@H](O)[C@@H]2O)c(=O)n1`, the Potency result was “inactive”.

On to `CCCCCCCCCCCCCCCCCC[N+](C)(C)CCC[Si](OC)(OC)OC`, for which the Potency result is “inactive”.

Turning to `OB(O)O`, the Potency entry was “inactive”.

Turning to `CCOc1ccc(NC(=S)Nc2ccc(OCC)cc2)cc1`, the Potency result is “inactive”.

`CC(C)c1nc(N(C)S(C)(=O)=O)nc(-c2ccc(F)cc2)c1/C=C/C(O)CC(O)CC(=O)O` (stereo not drawn): the Potency entry is “inactive”.

On to `O=C(/C=C/c1cccc(F)c1)NC1CC1`, for which the Potency entry was “inactive”.

In a further test the test system is CP266. Described as above. The note with it: P. falciparum in erythrocytes, SYBR Green DNA, 72 h; series mostly up to 28.7 µM. Summed up: as §1
On to `Cc1ccc(C(C)(C)c2ccc(C)cc2)cc1`, for which the Potency result is “inactive”.

For `N[C@H](CC(=O)O)C(=O)O`, the Potency result is “inactive”.

Take `O=C(O)COc1ccc(CCNS(=O)(=O)c2ccccc2)s1`: the Potency entry was “inactive”.

Regarding `O=S(=O)(O)CCCS(=O)(=O)O`, the Potency entry is “inactive”.

`COC(=O)c1ccccc1O`: the Potency result was “inactive”.

`CC1(O)CCC(C(C)(C)O)CC1` (stereo not drawn): the Potency result was “inactive”.

In the case of `COc1ccc(/C=C/C(=O)O)cc1`, the Potency entry was “inactive”.

On to `CC(=O)Nc1c(I)c(C(=O)O)c(I)c(N(C)C(C)=O)c1I`, for which the Potency entry was “inactive”.

For `Nc1ncnc2c1ncn2[C@H]1CC[C@@H](CO)O1`, the Potency result is “inactive”.

For the compound `COC(=O)C(CN)c1c[nH]c2ccc(OC)cc12` (stereo not drawn), the Potency entry was “inactive”.

On to `CC/C(=C(/CC)c1ccc(OP(=O)(O)O)cc1)c1ccc(OP(=O)(O)O)cc1`, for which the Potency result was “inactive”.

For the compound `CN1c2c(nc(N)[nH]c2=O)NCC1CNc1ccc(C(=O)NC(CCC(=O)O)C(=O)O)cc1` (stereo not drawn), the Potency result was “inactive”.

As for `CC(C)(CO)[C@@H](O)C(=O)NCCC(=O)NCCSSCCNC(=O)CCNC(=O)[C@H](O)C(C)(C)CO`, the Potency entry was “inactive”.

In the case of `CCCC(=O)O`, the Potency result is “inactive”.

Regarding `CCSc1ccc2c(c1)N(CCCN1CCN(C)CC1)c1ccccc1S2`, the Potency entry is “inactive”.

Regarding `CC1=CC(=C(c2ccc(N)cc2)c2ccc(N)cc2)C=CC1=N`, the Potency is 7.57 µM (active).

For `CC1=CC(=O)NS(=O)(=O)O1`, the Potency entry is “inactive”.

For the compound `CC1CCCCN1CCCOC(=O)c1ccccc1` (stereo not drawn), the Potency result was “inactive”.

Turning to `COC(=O)CC[C@H](N)C(=O)O`, the Potency result is “inactive”.

As for `C[C@H](CCC(=O)O)[C@H]1CC[C@H]2[C@@H]3CC[C@@H]4C[C@H](O)CC[C@]4(C)[C@H]3C[C@H](O)[C@]12C`, the Potency result is “inactive”.

Consider `CO`, for which the Potency entry is “inactive”.

Take `C=CCN1CCCC1CNC(=O)c1cc(S(N)(=O)=O)cc(OC)c1OC` (stereo not drawn): the Potency entry is “inactive”.

For `CC/C=C\C/C=C\C/C=C\C/C=C\C/C=C\C/C=C\CCC(=O)O`, the Potency result is “inactive”.

Take `COc1cc2c(cc1OC)[C@@H](Cc1cc(OC)c(OC)c(OC)c1)[N+](C)(CCCOC(=O)CC/C=C/CCC(=O)OCCC[N+]1(C)CCc3cc(OC)c(OC)cc3[C@H]1Cc1cc(OC)c(OC)c(OC)c1)CC2` (stereo partly drawn): the Potency entry was “inactive”.

On to `CCCOC(=O)c1ccccc1O`, for which the Potency entry was “inactive”.

Take `CC/C=C\C/C=C\C/C=C\CCCCCCCC(=O)O`: the Potency result is “inactive”.

In the case of `NC(=O)[C@H]1O[C@@H](O)[C@H](O)[C@@H](O)[C@@H]1O`, the Potency result was “inactive”.

As for `CCCCCCCCCCCCOCCCN`, the Potency result is “inactive”.

In the case of `CC(C)(C)c1ccc2c(S(=O)(=O)O)c(C(C)(C)C)ccc2c1`, the Potency result is “inactive”.

Consider `COC(=O)CCC[N+](C)(C)C`, for which the Potency entry was “inactive”.

Consider `CNC(=O)OCc1cccc(COC(=O)NC)n1`, for which the Potency entry is “inactive”.

Regarding `O=C(NCCNCC(O)COc1ccc(O)cc1)N1CCOCC1` (stereo not drawn), the Potency result was “inactive”.

On to `OC[C@H]1O[C@@H]2O[C@H]3[C@H](O)[C@@H](O)[C@@H](O[C@H]4[C@H](O)[C@@H](O)[C@@H](O[C@H]5[C@H](O)[C@@H](O)[C@@H](O[C@H]6[C@H](O)[C@@H](O)[C@@H](O[C@H]7[C@H](O)[C@@H](O)[C@@H](O[C@H]1[C@H](O)[C@H]2O)O[C@@H]7CO)O[C@@H]6CO)O[C@@H]5CO)O[C@@H]4CO)O[C@@H]3CO`, for which the Potency result was “inactive”.

On to `CCCCCCCCCCCCCCCCCCCCCC(=O)Nc1ccn([C@@H]2O[C@H](CO)[C@@H](O)[C@@H]2O)c(=O)n1`, for which the Potency entry was “inactive”.

In the case of `CCCCCCCCCCCCCCCCCC[N+](C)(C)CCC[Si](OC)(OC)OC`, the Potency entry was “inactive”.

Take `OB(O)O`: the Potency entry is “inactive”.

With `CCOc1ccc(NC(=S)Nc2ccc(OCC)cc2)cc1`, the Potency result was “inactive”.

Consider `CC(C)c1nc(N(C)S(C)(=O)=O)nc(-c2ccc(F)cc2)c1/C=C/C(O)CC(O)CC(=O)O` (stereo not drawn), for which the Potency result is “inactive”.

`O=C(/C=C/c1cccc(F)c1)NC1CC1`: the Potency entry was “inactive”.
